Hits are enriched below; roughly 19% of the tested compounds scored in any of these assays.
TDP1 cell CPT: DT40-hTDP1 cell growth loss with CPT. chicken DT40 Tdp1-/-;hTDP1 cells + 20 nM CPT, ATP luminescence, 48 h. Potency, µM (highest dose often 46.2 µM), inactives show at the top dose activity change, negative = growth inhibition, usual class: inhibitors. hit rate 12% among 420,000; further: potency means the concentration at half of the fitted maximal effect; on the % scale 0 is the no-effect control and ±100 the full control effect; nearly all actives have a fitted effect of over 55% in size
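Cell growth measured by CellTiter-Glo luminescence after a minimum 48 h, 37 C compound exposure with 20 nM CPT in Tdp1-knockout DT40 cells stably expressing hTDP1, seeded 400/well; qHTS titration format.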
SW480 rerep: DNA re-replication induction in SW480 cells; SW480 DNA re-replication, Hoechst DNA content imaging, 48 h; Potency, µM (titrated, usually from 46.1 µM), for inactives: at the top dose re-replication activation, most hits filed as activators; hit rate 1.8% among 340,000; further: potency means the concentration at half of the fitted maximal effect; % of control where 0% means no effect; nearly all actives have a fitted effect of over 55% in size
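Per well, 250 cells were exposed to pinned compound for 48 hr. Nuclear DNA was visualised with Hoechst (40 min, 37 C) and total object intensity recorded by fluorescence scanning.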
IL1B secr inh: inhibitors of inflammasome signaling (IL-1 beta secretion) | THP-1 LPS/ATP IL-1B secretion, AlphaLISA, 16 h; active compounds read low | activity change, % at 57.5 µM | hit rate 4.7% among 360,000 | AID 743279; in the data active means activity change below about -50%; inconclusive means mostly about -30% to -49%; further: on the % scale 0 is the no-effect control and ±100 the full control effect
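THP-1 cells pretreated 1 hr with compounds (up to 57.5 uM final), then stimulated with LPS (250 ng/mL final) plus ATP (1.25 mM final); secreted IL-1B measured by AlphaLISA after 16 hr, decreased signal indicating inhibition.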
BCR signal inh: inhibitors of chronic active B-cell receptor signaling; ABC-DLBCL IkBa-CBG/CBR reporter, luminescence ratio, 4 h; Potency, µM (highest dose often 46.1 µM), without a hit: at the highest dose activity change, negative = inhibition, usual class: inhibitors; hit rate 0.05% among 340,000; active means well fitted inhibition curve with a large enough effect in the signal ratio, with a control signal flat, not every such curve was filed as active; inconclusive means small, poorly fitted or top-dose-only effect, or effect the other way, or a change in a side signal; the % refers to the signal ratio;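 further: potency means the concentration at half of the fitted maximal effect; plate controls were basal doxycycline-induced cells for no effect and cells given 10 µM MG132 for full effect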
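Concentration-response series (up to 46 uM) were applied to TMD8 dual-reporter cells for 4 h at 37C with doxycycline. Green/red ratio, after filter-overlap correction, defined %Activity; red signal alone was normalised to basal cells and zero luminescence.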
DT40 TDP1 no CPT: qHTS for Inhibitors of human tyrosyl-DNA phosphodiesterase 1 (TDP1): qHTS in cells in absence of CPT. DT40 Tdp1-/- hTDP1 cells, no CPT, ATP luminescence, 48 h. hit rate 15% among 420,000. Potency, µM (top dose mostly 46.2 µM), inactives show top-dose activity change, negative = growth inhibition, actives largely listed as inhibitors; further: potency means the concentration at half of the fitted maximal effect; on the % scale 0 is the no-effect control and ±100 the full control effect; nearly all actives have a fitted effect of over 55% in size
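Compound effects on proliferation are scored in DT40 Tdp1-/-;hTDP1 cells in the absence of CPT. ATP levels (CellTiter-Glo luminescence) are recorded after a ≥48 hr, 37 °C incubation.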
MCF10A rereplic: inducers of DNA re-replication in MCF 10A breast cells | MCF 10A DNA re-replication, Hoechst nuclear intensity, 48 h | hit rate 2.9% among 350,000 | Potency, µM (doses to about 46.1 µM), inactives show at the top dose activity, positive = re-replication, most hits filed as activators | AID 624296; further: potency means the concentration at half of the fitted maximal effect; % of control where 0% means no effect; nearly all actives have a fitted effect of over 50% in size
* = called active by the depositor; i = inactive; ? = inconclusive; / = no result given; [ ] = dose if it differs, or a comment. Unless noted, the call rests on the fitted dose curve; in most records, active means well fitted curve in the direction sought with a large enough effect; inconclusive means small, poorly fitted or top-dose-only effect, or another doubt; inactive means no such curve, though single readings can be large; an effect the other way counts as inactive or inconclusive.

SMILES	TDP1 cell CPT	SW480 rerep	IL1B secr inh	BCR signal inh	DT40 TDP1 no CPT	MCF10A rereplic
COCCCNC(NC(=O)c1ccc(Cl)cc1)C(Cl)(Cl)Cl (centres undefined)	?	0%	36	-7%	16µM*	-4%
COc1cc2c3c(c1)C(C)CC(C)(C)N3C(=O)C2=O (centres undefined)	2.6µM*	?	-4	?	5.2µM*	?
COc1cc(C(C)=O)ccc1OCC(O)Cn1nc(C)c(Br)c1C (centres undefined)	?	-5%	-11	-18%	?	12%
COc1ccc(C(=O)N(CC2CCCO2)C(C(=O)NC2CCCC2)c2ccc(Cl)cc2)cc1OC (centres undefined)	?	-5%	2	0%	18µM*	-180%[0.0737 µM]
Cn1c(-c2csc(-c3ccccc3)n2)n[nH]c1=S	?	0%	-22	?	?	2%
Cc1nc2c(OCc3ccc(OC(F)F)cc3)cccn2c1N(C)C(=O)CCC1CCCC1	13µM*	/	-58*	/	10µM*	/
COc1ccc(C(=O)N2CCN(CCc3ccccc3)CC2)cc1[N+](=O)[O-]	?	-30%	i	7%	-20%	?
COc1ccc(C2=CCCCCC2)c(OC)c1OC	?	-1%	-5	/	?	?
COc1ccccc1NC(=O)c1ccccc1NS(C)(=O)=O	?	3%	0	-16%	15µM*	-3%
COc1ccc2c(c1)c1c3n2CCN(C)C3=NCC1	-2%	-11%	-11	1%	?	?
O=C(Cn1nnc(-c2ccccc2-n2cnnn2)n1)c1ccccc1	0%	-20%	2	?	-18%	18µM*
CCOc1ccccc1N(CC(=O)N1CCCCCC1)S(=O)(=O)c1ccc(C)cc1	23µM*	-1%	0	5%	?	8%
O=C(O)COc1nn(Cc2ccccc2)c2ccccc12	2%	-3%	/	/	-17%	0%
Nc1cc(=O)[nH]c(SCC(=O)NC2CCCCCCC2)n1	-12%	-1%	9	6%	-9%	1%
Cc1cn2c(=O)cc(COc3cccc(NC(=O)c4ccccc4C)c3)nc2s1	-21%	/	/	/	?	/
O=C(CCN1Cc2ccccc2C1)c1ccc2c(c1)OCCO2	3.7µM*	13%	-90*	?	5.2µM*	-3%
Cn1c(SCC(=O)N2CCCC2=O)nc2ccccc21	-13%	-10%	19	-13%	1%	3%
CCCCNC(=O)c1nc(C2CCN(S(=O)(=O)c3ccc(S(C)(=O)=O)cc3)CC2)oc1-c1ccccc1	5.8µM*	/	-26	/	13µM*	/
CCOc1ccc(NC(=O)CN(C)C(=O)/C=C/c2ccco2)cc1OCC	-10%	6%	-6	1%	1%	-2%
O=C(Nc1cccc(F)c1)N1CCCC2(CCN(C(=O)c3ccco3)CC2)C1	-121%	/	/	/	-20%	/
COC(=O)c1ccc(NC(=O)c2ccc3c(c2)NC(=O)C2CCCN32)cc1 (centres undefined)	/	/	/	-9%	/	/
O=C(c1cc(COc2ccc(F)c(F)c2)on1)N1CCN(C/C=C/c2ccccc2)CC1	?	-8%	-26	?	26µM*	?
COc1ccccc1-c1cc(NC=O)c2ncc(-c3ccc(S(C)(=O)=O)cc3)n2c1	12µM*	/	?	/	9.2µM*	/
CCOC(=O)C1(C)CCCN1C(=O)c1ccc(C(=O)OC)cc1 (centres undefined)	-16%	/	17	/	-27%	/
CCCCC1Cc2[nH]c(=S)[nH]c(=O)c2C(c2ccc(Cl)cc2)O1 (centres undefined)	?	/	5	/	?	/
SMILES	TDP1 cell CPT	SW480 rerep	IL1B secr inh	BCR signal inh	DT40 TDP1 no CPT	MCF10A rereplic
CC(C)C[C@@H](COCc1cccc(Cl)c1)N1CCN(C(=O)c2ccc(C(F)(F)F)cc2)CCC1=O	?	/	-50*	/	?	/
Cc1cccc(C)c1NC(=O)C(c1ccccc1)N1CCC(c2ccccc2)CC1 (centres undefined)	?	/	0	/	15µM*	/
C#CCNC(=O)C1CCN(c2cc(C)nc(-c3ccccc3)n2)CC1	16%	2%	1	2%	1%	-4%
CCC(CO)Oc1cc(NCc2cccc(C(F)(F)F)c2)c2ncn(C(C)C)c2c1 (centres undefined)	16µM*	10%	0	0%	?	-31%
COc1cccc(NC(=O)Nc2nnc(-c3ccccc3SCc3ccccc3)s2)c1	?	?	44	?	?	7%
CC(c1ccco1)N(C(=O)c1ccc(F)cc1)c1ccccn1 (centres undefined)	-10%	-1%	9	0%	?	1%
Cc1ccc(C)c(N2CCN(C(=S)NC3CCCCC3)CC2)c1	-2%	0%	0	7%	-14%	9%
Cc1cc(C(=O)Nc2cccc(S(=O)(=O)N3CCCCC3)c2)c2ccccc2n1	?	-8%	7	-9%	?	6%
C(=C\c1ccccc1)/CN1CCN(C(c2ccnc3ccccc23)c2nnnn2C2CCCCC2)CC1 (centres undefined)	23µM*	/	?	/	18µM*	/
CC(C)(C)c1ccc(C(=O)Nc2sc3c(c2C(=O)O)CCC3)cc1	?	-4%	17	?	?	21µM*
Cc1ccc(Cn2c(=N)c(C(=O)NCC3CCCO3)cc3c(=O)n4cccc(C)c4nc32)cc1 (centres undefined)	7.3µM*	8.2µM*	-55*	3%	9.2µM*	21µM*
COc1ccc(C(=O)COC(=O)c2cc(=O)c3ccccc3o2)cc1	-22%	7%	10	0%	-10%	4%
CC1Cn2c(nnc2C23CC4CC(CC(C4)C2)C3)S1 (centres undefined)	-17%	?	18	-1%	-22%	15µM*
